This note sets out measurements from PubChem BioAssay (NCI).

Molecules are shown by their SMILES. This is part of a sample that, as a whole, favours compounds with a hit. Of some 83,000 tested, about 20% had one in any assay.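 Method: cells in 96-well plates; compound added at one concentration; 48 h incubation; percent growth measured; values under 10 scored active.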 Active and inactive are the calls of the source.

This experiment concerns MDA-MB-468 breast. Kind of experiment: NCI-60 one-dose screen, 48 h (100 = growth as untreated, 0 = no growth, -100 = all killed). The following applies: 10 µM unless noted.
For the compound `COc1ccccc1NC(=O)Nc1ccc(-c2nc3ccccc3o2)cc1`, the growth is 101% (inactive). In the case of `COc1cc(C=C2C(=O)NC(=S)NC2=O)cc(CN2CCCC2)c1O`, the growth was 110% (inactive). To `c1ccc2c(-c3c[nH]c4ccccc34)c3c(cc2c1)[nH]c1ccccc13` belongs 53.8% (inactive). Turning to `CCc1ccc(C2=C(O)C(=O)C(c3ccc(CC)cc3)=C(O)C2=O)cc1`, the growth was -2.72% (active). With `CN1C(=O)N(C)C2C1NN=c1s/c(=C\c3ccccc3F)c(=O)n12` (stereo not given), the growth is 11.6% (inactive). Next, `COc1cc(-c2csc(NC(=O)c3cc(F)cc(C(F)(F)F)c3)n2)cc(OC)c1OC`: -1.52% (active); `COC(=O)c1c2c(c(C)[n+]([O-])c1C)C(=O)C=C(NCc1ccccc1)C2=O`: -68.9% (active); `COC(=O)CCC1=C(C)C(C)=N/C1=C\c1[nH]c(-c2ccc[nH]2)cc1OC`: 35% (inactive).

For `Nc1ccc2ccccc2c1-c1c(N)ccc2ccccc12`, the growth was 11.8% (inactive). Next, `COc1cc(/C=C/C(=O)c2cccc(-n3cc(-c4cc(OC)c(OC)c(OC)c4)[nH]c3=O)c2)cc(OC)c1OC`: 27.7% (inactive).

As to `CC1(C)Cc2c(sc3ncn4nc(-c5ccc(O)cc5)nc4c23)CO1`, the growth was 61.4% (inactive). To `CC(NC(=O)Oc1cccc2ccccc12)c1ccccc1` (stereo not given) belongs 107% (inactive).

Turning to `CCOc1ccc(Nc2nc(-c3ccc4c(c3)NC(=O)CO4)cs2)cc1`, the growth was 17.8% (inactive).

Turning to `C=C1C(=O)O[C@H]2[C@H]1CC/C(CNC(=O)/C1=C/CC[C@@]3(C)O[C@H]3[C@H]3OC(=O)C(=C)[C@@H]3CC1)=C\CC[C@@]1(C)O[C@@H]21`, the growth is 42.9% (inactive).

Regarding `CCCCCCCCCCCC[n+]1ccccc1`, the growth was -23.6% (active). Next, `O=C(CCCCCCSc1nc(-c2ccc(Cl)cc2)cc(-c2ccc(Cl)cc2)n1)NO`: 32.6% (inactive); `COc1ccc(C2CC(c3ccc(Nc4nc(Nc5ccc(F)cc5)nc(Nc5ccc(Cl)cc5)n4)cc3)=NN2C(C)=O)cc1` (stereo not given): 104% (inactive). With `COc1ccc(CN2C(=O)/C(=C\C(=O)c3ccc(OCCN4CCCC4)cc3)c3ccccc32)cc1`, the growth is 49.3% (inactive). Next, `COc1ccc(/C=C2\COc3ccc(O)c(O)c3C2=O)cc1`: -8.03% (active). Next, `O=C(O)c1nn(-c2ccc(Cl)cc2)nc1N1CCCC1`: 86% (inactive). To `O=C(NNc1nc2cc(F)cc(F)c2n2cccc12)c1cccnn1` belongs -21% (active); to `COc1cccc2c1O/C(=C\c1ncc([N+](=O)[O-])n1C)C2=O`, 19% (inactive). In the case of `COc1cc(OC)c(/C=C/S(=O)(=O)Cc2ccc(OC)c(NCC(=O)NO)c2)c(OC)c1`, the growth was 39.5% (inactive). To `COC(c1ccc2ccccc2c1)C(C)C(F)F` (stereo not given) belongs 99.7% (inactive); to `COc1cccc2cc(-c3cc4ccccc4[nH]3)/c(=N/C(=S)Nc3ccc(C)cc3)oc12`, 81.6% (inactive). To `CCCCC(=O)c1ccco1` belongs 95.1% (inactive); to `COC1=CC(c2ccc[nH]2)=N/C1=C\c1[nH]c(C)c(CC(=O)NCc2ccccc2)c1C`, 27.3% (inactive). With `CCCCCN(CCCCC)C(=O)C(CCC(=O)O)NC(=O)c1ccc(Cl)c(Cl)c1` (stereo not given), the growth is 106% (inactive). In the case of `Cc1[nH]c(C(=O)Nc2ccccc2OCc2cccc(C(=O)N3CCC[C@@H](N)C3)c2)c(Cl)c1Cl`, the growth was -74% (active). Next, `CCN(CC)CCCOc1cccc2c1C(=O)c1cccc(OCCCN(CC)CC)c1C2=O`: 35.5% (inactive); `C=CCNC(=S)NN`: 56.5% (inactive). Next, `Brc1cccc(-c2cc(-c3ccc4c(c3)OCCCO4)[nH]n2)c1`: 50.6% [25 µM] (inactive); `Cc1cc(=O)[nH]c(N/N=C/c2cc(Br)ccc2O)n1`: 3.37% (active); `O=C1OC(=O)C2C3CC(c4ccccc43)C12` (stereo not given): 121% (inactive). To `CN1CCN(Cc2ccc(NC(=O)c3cncc(C#Cc4cncc5nccnc45)c3)cc2C(F)(F)F)CC1` belongs 87% (inactive); to `CCOC(=O)c1c(NCC(=O)Nc2cccc([N+](=O)[O-])c2)sc(C(C)=O)c1C`, -22.5% (active); to `CC(C)(O)c1cncc(-c2ccc3ncnc(NCc4ccccc4)c3c2)c1`, 64.8% (inactive). On to `COc1cc(NCCN(CC(C)C)CC(C)C)c2ncc(C)cc2c1`, for which the growth was 11.7% (inactive). To `CCOC(=O)CCC(NC(=O)c1ccc(N)cc1)C(=O)OCC` (stereo not given) belongs 102% (inactive); to `N#CC(C#N)=C1NC(c2ccccc2)=C(c2ccccc2)C(c2ccccc2Cl)=C1C#N`, 129% (inactive).
